Test results reported in PubChem BioAssay (NCI).
Several values for one entry are separate records, joined by “and”; a condition that tells them apart may be missing. Identical values can stand only once. The panel holds about 83,000 compounds, 20% with a hit somewhere; the sample as a whole holds those more often.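 Compound tested at a single concentration for 48 hours in 96-well plates; a percent growth value below 10 was scored as active.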 Activity calls are given as the source filed them.

Assays:
Test in all cases: NCI-60 one-dose screen, 48 h (100 = growth as untreated, 0 = no growth, -100 = all killed)
Conditions in all cases: 10 µM unless noted
[1] = system: NCI-H23 lung
[2] = system: NCI-H226 lung
[3] = system: NCI-H322M lung
[4] = system: HOP-62 NSCLC
[5] = system: NCI-H460 lung
[6] = system: HOP-92 NSCLC
[7] = system: NCI-H522 lung
[8] = system: A549/ATCC NSCLC
[9] = system: 786-0 renal
[10] = system: COLO 205 colon

Measured: growth

O=C(CSc1nc2sc3c(c2c(=O)n1-c1ccc(Cl)cc1)CCCC3)NNC(=O)c1ccc(Br)cc1
inactive: [1] 55.6% | [2] 45.2% | [3] 52.7% | [4] 17% | [5] 76.9% | [6] 61.2% | [7] 64.4% | [8] 82.6% | [9] 98.5% | [10] 120%

COC(=O)c1cc(C(=O)C(C)(C)C)n2c3ccccc3c3ccccc3c12
inactive: [1] 92.4% | [2] 100% | [3] 102% | [4] 132% | [5] 106% | [6] 63.2% | [7] 103% | [8] 115% | [9] 93% | [10] 112%

O=C(OCCOCCO)N(c1cccc(Br)c1)c1nc(SCCN2CCOCC2)nc2c1cnn2CC(Cl)c1ccc(Br)cc1 (stereo not given)
inactive: [2] 32.1% | [3] 50.9% | [4] 32.9% | [6] 30.9% | [8] 15.2%
active: [1] -0.582% | [5] 8.55% | [7] -40.9% | [9] -4.79% | [10] -42.3%

c1n[nH]cc1-c1nc2ccc3[nH]ncc3c2c2c1CC1(CCOCC1)CC2
inactive: [1] 44.2% | [2] 27.3% | [3] 48.6% | [4] 55.5% | [5] 29.4% | [6] 70.7% | [8] 44.7% | [9] 48.2% | [10] 30.3%
active: [7] 7.31%

Cc1ccc(S(=O)(=O)Nc2ccc(-c3ccc4c(c3)NC(=O)/C4=C\c3ccc[nH]3)cc2)cc1
inactive: [1] 33.8% | [2] 94% | [3] 68.3% | [4] 96.5% | [5] 22% | [6] 93.4% | [7] 87.2% | [8] 52.8% | [9] 101% | [10] 93.3%

COc1ccc(NC(=O)CSc2nnc(-c3ccc(-c4nc5ccccc5[nH]4)cc3)o2)cc1
inactive: [1] 11.9% | [2] 20.3% | [3] 74.3% | [6] 10.8% | [10] 49.2%
active: [4] -15.8% | [5] 0.884% | [7] 0.861% | [8] 6.46% | [9] -33.8%

CN(C)c1nc(NCCNS(=O)(=O)c2ccc(C3=Nc4c(N)nc(N)nc4NC(c4ccc(Cl)cc4)C3)cc2)nc(N2CCOCC2)n1 (stereo not given)
inactive: [1] 69.2% | [2] 58.6% | [3] 69.3% | [4] 57.1% | [5] 59.1% | [7] 65.3% | [8] 63.4% | [9] 40.7% | [10] 66.5%
active: [6] -10.8%

Nc1cc(-c2c[nH]c3ccc(Br)cc23)nc2cc(-c3c[nH]c4ccccc34)nn12
active: [1] -68.9% | [2] 3.69% | [3] -18.8% | [4] -61.9% | [5] -53.1% | [6] -50.8% | [7] -77% | [8] -47.2% | [9] -68.2% | [10] -87%

CN1C(=O)C2(C(C#N)=C(c3ccc(Cl)cc3)Nc3c2c(-c2ccccc2)nn3-c2ccccc2)c2ccccc21 (stereo not given)
inactive: [1] 80% | [2] 69.3% | [3] 87.5% | [4] 44.5% | [5] 92.4% | [6] 75.1% | [7] 85.8% | [8] 89.7% | [9] 97.2% | [10] 85.9%

NS(=O)(=O)c1ccc(Nc2nc(SCC(=O)c3ccc(F)cc3)nc3ccccc23)cc1
inactive: [1] 41.8% | [2] 50.1% | [3] 58.7% | [4] 54.4% | [5] 36% | [6] 56.3% | [7] 42.1% | [8] 53.8% | [9] 68.9% | [10] 77%

CC(C)(C)OC(=O)N1CCC2(CC1)Oc1ccccc1[C@H]1CC(c3ccc(Br)cc3)=NN12
inactive: [1] 80.9% | [2] 79% | [3] 86.6% | [4] 77% | [5] 66.6% | [6] 67.5% | [7] 74.4% | [8] 67.4% | [9] 76.8% | [10] 101%

O=C(c1ccc(Cl)cc1)C1[C@H](c2ccccc2Cl)[C@@H](c2ccccc2)NC12C(=O)Nc1ccccc12 (stereo not given in full)
inactive: [3] 12.5%
active: [1] -50.2% | [2] -67.5% | [4] -40.9% | [5] -57.2% | [6] -48% | [7] -30.9% | [8] 3.68% | [9] -58.4% | [10] -87.8%

O=C(NNC(=S)NC(=O)c1ccccc1)c1ccc(OCc2nc3ccc(Cl)cc3[nH]2)cc1
active: [1] -71.3% | [2] -43.9% | [3] -41.5% | [4] -64.3% | [6] -10.8% | [7] 1.39% | [8] -29.2% | [9] 0.779% | [10] -22.5%
inactive: [5] 11.6%

O=C1c2cccc3c(N4CCN(c5ccccc5)CC4)ccc(c23)C(=O)N1c1cccc(-c2nn(-c3ccccc3)cc2-c2nc3ccccc3s2)c1
inactive: [1] 88.5% | [2] 82% | [3] 97% | [4] 110% | [5] 110% | [6] 120% | [7] 108% | [8] 113% | [9] 102% | [10] 110%

COc1ccc(-c2cc(C)nc3[nH]c(=O)sc23)cc1
active: [9] 0.453%
inactive: [1] 74.3% | [2] 36.3% | [3] 68.4% | [4] 44.9% | [5] 52.4% | [6] 16.3% | [7] 61.8% | [8] 52.8% | [10] 119%

CC(C)(C)C(=O)c1c2c(c3ccc4c5ccccc5ccc4n13)C(=O)c1ccccc1C2=O
inactive: [1] 73.5% | [2] 73.1% | [3] 97.5% | [4] 84.6% | [5] 55.9% | [6] 104% | [7] 91.5% | [8] 84.9% | [9] 109% | [10] 102%

O=C(CSc1nnc(-c2ccc(-c3nc4ccc(Cl)cc4[nH]3)cc2)o1)Nc1ccc(Br)cc1
active: [1] -34.7% | [2] -46.9% | [3] 9.95% | [4] -31.1% | [5] -72.3% | [6] -7.8% | [7] -23.3% | [8] -38.9% | [9] -44.1%
inactive: [10] 94.1%

COc1cc(-c2ccc3ncnc(N4CCc5ccc(Cl)cc54)c3c2)cnc1Cl
active: [6] -0.319%
inactive: [1] 19.9% | [2] 18.8% | [3] 15.9% | [4] 50.2% | [5] 12.4% | [7] 38.6% | [8] 34.7% | [9] 14.1% | [10] 32.1%

COc1ccc(/C=C/C(=O)c2ccc(S(=O)(=O)NCCNc3nc(N(C)C)nc(N4CCOCC4)n3)cc2)cc1
inactive: [1] 97.7% | [2] 89.6% | [3] 91.7% | [4] 102% | [5] 104% | [6] 93.1% | [7] 64.7% | [8] 91.5% | [9] 80.1% | [10] 110%

O=C(CCl)Nc1ccc(C(=O)/C=C/c2cc3ccccc3nc2Cl)cc1
-62.9% (active) and 76.9% (inactive): [7]
-41.7% (active) and 23.9% (inactive): [9]
-64.4% (active) and 72.4% (inactive): [10]
-53.6% (active) and 19.5% (inactive): [5]
-83.6% (active) and 34.9% (inactive): [1]
-8.06% (active) and 37.4% (inactive): [4]
inactive: [2] 12.4% and 14.5% | [3] 22.4% and 45.1% | [6] 46.9% and 65.3% | [8] 72.4% and 60.8%

COc1cc(CNC(=O)C[C@H](C)CCC=C(C)C)ccc1OCc1cn(-c2ccc(Cl)c(Cl)c2)nn1
inactive: [1] 68.5% | [2] 50.5% | [3] 82.5% | [4] 95.7% | [5] 45.5% | [6] 51.6% | [7] 61.5% | [8] 46.5% | [9] 80.4% | [10] 53.6%

O=C(N/N=C/c1ccsc1)c1[nH]c2ccc(Br)cc2c1-c1ccccc1
active: [1] -78% | [2] -49.5% | [3] -7.27% | [4] -64.7% | [5] -72.5% | [6] -50.5% | [7] -70.9% | [8] 3.43% | [9] -60.8% | [10] -63.1%

O=C(Nc1nc2ccc([N+](=O)[O-])cc2s1)Nc1ccccc1F
active: [1] 6.62% | [3] 8.1% | [4] 6.89% | [5] 2.96% | [6] -3.78% | [7] -16.6% | [9] 7.95%
inactive: [2] 10.9% | [8] 12.2% | [10] 21.9%

CCCSc1nnc(-c2sc3nc4ccccc4n3c2C)o1
inactive: [1] 111% | [2] 106% | [3] 102% | [4] 132% | [5] 103% | [6] 101% | [7] 100% | [8] 99.8% | [9] 81.5% | [10] 131%
